This is an account of results in PubChem BioAssay (EPA / NIEHS).

The source made the active and inactive calls. The calls were made as follows: active = hit-call score of the fitted dose curve at least 0.9, where 1 is the maximum; inactive = score below 0.9.

What is called AC50 is the midpoint of the concentration-response curve, whichever way the signal moves.

For test [1], the target named is Bile acid receptor (Homo sapiens) (UniProt Q96RI1). Nature of the test: ATG_IR1_CIS: Attagene CIS-FACTORIAL HepG2 Assay for human Nuclear Receptor Subfamily 1 Group H Member 4 (NR1H4), IR1 submotif (AID 2282946). The settings on record: IR1 reporter transcription, actives raise or lower the signal. The method, boiled down: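 Fluorescence of capillary-separated, HpaI-digested RT-PCR reporter products gave IR1-element mRNA induction in HepG2 cells 24 h after dosing. Endogenous transcription factors drove the cis-regulated reporters; activity was fitted bidirectionally against DMSO.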
Chain of Bile acid receptor (Homo sapiens) (Q96RI1 whole entry, looked up): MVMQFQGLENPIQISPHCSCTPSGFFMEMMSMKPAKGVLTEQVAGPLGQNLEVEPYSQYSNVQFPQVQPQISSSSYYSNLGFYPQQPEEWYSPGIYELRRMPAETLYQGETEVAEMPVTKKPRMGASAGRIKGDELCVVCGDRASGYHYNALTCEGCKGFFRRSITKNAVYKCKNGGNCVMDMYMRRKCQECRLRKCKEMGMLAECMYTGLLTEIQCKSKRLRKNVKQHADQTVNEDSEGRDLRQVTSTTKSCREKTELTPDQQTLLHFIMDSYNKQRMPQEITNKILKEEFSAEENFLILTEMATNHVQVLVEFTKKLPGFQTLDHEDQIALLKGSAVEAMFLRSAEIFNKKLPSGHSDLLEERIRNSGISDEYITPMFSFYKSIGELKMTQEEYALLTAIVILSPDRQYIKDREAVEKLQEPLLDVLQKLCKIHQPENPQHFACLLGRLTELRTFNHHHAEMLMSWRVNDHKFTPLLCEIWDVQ

A short description of test [2]: ATG_ISRE_CIS: Attagene CIS-FACTORIAL HepG2 Assay for human Interferon Regulatory Factor 1 (IRF1) binding to an Interferon-Stimulated Response Element (ISRE) (AID 2282948). Conditions: HepG2 ISRE cis-reporter (Attagene), mRNA transcription readout; actives raise or lower the signal. The procedure, abridged:
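Uses HepG2 liver cells transfected with cis-regulated reporters and measures mRNA 24 h post-dosing through RT-PCR, primer-extension labelling and capillary electrophoresis, with DMSO as negative control.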

A short description of test [3]: ATG_M_32_CIS: Attagene CIS-FACTORIAL HepG2 Assay for M32 Transcription Factor (Internal Marker) (AID 2282949).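 Also: background control marker of the multiplexed CIS panel rather than a real target.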 The settings on record: HepG2 Attagene cis-factorial M32 reporter, mRNA; actives raise or lower the signal. The method, boiled down: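 Using DMSO as baseline, bidirectional curve fits were applied to reporter mRNA signals. These came from transiently transfected HepG2 cells exposed for 24 h, with RNA analysed by RT-PCR, FAM primer extension, HpaI digestion and CE.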

Test [4] can be described thus: ATG_M_06_CIS: Attagene CIS-FACTORIAL HepG2 Assay for M06 Transcription Factor (Internal Marker) (AID 2282950). Conditions: HepG2 Attagene CIS-FACTORIAL M06 internal marker reporter; actives raise or lower the signal. The procedure, abridged:
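Read-out is fluorescence of labelled reporter cDNA fragments resolved by capillary electrophoresis after RT-PCR. Cells: HepG2 carrying transfected cis-promoter reporter units, treated 24 h. Gain or loss of signal fitted relative to DMSO.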

In test [5] the target is Hypoxia-inducible factor 1-alpha (Homo sapiens) (UniProt Q16665). Nature of the test: ATG_HIF1a_CIS: Attagene CIS-FACTORIAL HepG2 Assay for human Hypoxia Inducible Factor 1 (HIF1A) (AID 2282951). The settings on record: HepG2 Attagene cis-factorial HIF1a reporter transcription; actives raise or lower the signal. The procedure, abridged: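 Dosed 24 h, transfected HepG2 cells yielded total RNA whose reporter transcripts were RT-PCR-amplified and sized by capillary electrophoresis using fluorescent labelling; DMSO defined baseline, with gain and loss of signal both fitted.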
Chain of Hypoxia-inducible factor 1-alpha (Homo sapiens) (Q16665 whole entry, looked up): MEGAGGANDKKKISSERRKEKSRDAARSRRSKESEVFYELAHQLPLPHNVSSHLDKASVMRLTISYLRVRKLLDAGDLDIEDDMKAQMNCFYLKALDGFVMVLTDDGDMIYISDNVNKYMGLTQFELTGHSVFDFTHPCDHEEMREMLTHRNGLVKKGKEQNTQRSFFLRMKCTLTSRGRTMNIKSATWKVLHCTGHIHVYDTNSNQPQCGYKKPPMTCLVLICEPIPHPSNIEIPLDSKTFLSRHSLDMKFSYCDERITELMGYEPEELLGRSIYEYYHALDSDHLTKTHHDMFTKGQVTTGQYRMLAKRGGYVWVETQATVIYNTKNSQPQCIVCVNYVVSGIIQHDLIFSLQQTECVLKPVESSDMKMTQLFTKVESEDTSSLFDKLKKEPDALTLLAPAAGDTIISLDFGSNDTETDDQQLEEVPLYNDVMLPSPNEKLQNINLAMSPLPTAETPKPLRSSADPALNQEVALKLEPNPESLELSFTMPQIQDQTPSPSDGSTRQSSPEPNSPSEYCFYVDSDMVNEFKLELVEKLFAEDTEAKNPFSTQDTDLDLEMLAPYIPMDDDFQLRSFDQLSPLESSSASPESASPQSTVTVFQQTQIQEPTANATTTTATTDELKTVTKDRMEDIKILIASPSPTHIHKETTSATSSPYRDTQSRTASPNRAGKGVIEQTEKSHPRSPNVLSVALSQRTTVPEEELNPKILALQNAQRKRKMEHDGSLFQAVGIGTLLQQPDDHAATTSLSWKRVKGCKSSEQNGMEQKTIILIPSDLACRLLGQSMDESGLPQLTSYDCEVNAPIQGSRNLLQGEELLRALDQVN

The target in test [6] is Hepatocyte nuclear factor 6 (Homo sapiens) (UniProt Q9UBC0). The experiment in a line: ATG_HNF6_CIS: Attagene CIS-FACTORIAL HepG2 Assay for human Hepatocyte Nuclear Factor 6 (HNF6) (AID 2282952). Conditions: HepG2 Attagene cis-factorial HNF6 reporter transcription; actives raise or lower the signal. The procedure, abridged:
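Endogenous transcription factor activity in human HepG2 liver cells was captured through cis-regulated reporter constructs. After 24 h treatment, reporter mRNA was measured by RT-PCR with capillary electrophoresis, and activity was fitted in both directions relative to DMSO.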

The target of test [7] is Heat shock factor protein 1 (Homo sapiens) (UniProt Q00613). The experiment in a line: ATG_HSE_CIS: Attagene CIS-FACTORIAL HepG2 Assay for human Heat Shock Transcription Factor 1 (HSE) (AID 2282953). Conditions: HepG2 HSE cis-reporter, Attagene RNA transcription; actives raise or lower the signal. The method, boiled down: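 HepG2, transient MRTU transfection, cis-promoter reporters (endogenous TF activity). 24 h compound. RNA → oligo(dT) RT → PCR → 6-FAM primer extension → HpaI cut → CE. Bidirectional fit vs DMSO.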
Chain of Heat shock factor protein 1 (Homo sapiens) (Q00613 whole entry, looked up): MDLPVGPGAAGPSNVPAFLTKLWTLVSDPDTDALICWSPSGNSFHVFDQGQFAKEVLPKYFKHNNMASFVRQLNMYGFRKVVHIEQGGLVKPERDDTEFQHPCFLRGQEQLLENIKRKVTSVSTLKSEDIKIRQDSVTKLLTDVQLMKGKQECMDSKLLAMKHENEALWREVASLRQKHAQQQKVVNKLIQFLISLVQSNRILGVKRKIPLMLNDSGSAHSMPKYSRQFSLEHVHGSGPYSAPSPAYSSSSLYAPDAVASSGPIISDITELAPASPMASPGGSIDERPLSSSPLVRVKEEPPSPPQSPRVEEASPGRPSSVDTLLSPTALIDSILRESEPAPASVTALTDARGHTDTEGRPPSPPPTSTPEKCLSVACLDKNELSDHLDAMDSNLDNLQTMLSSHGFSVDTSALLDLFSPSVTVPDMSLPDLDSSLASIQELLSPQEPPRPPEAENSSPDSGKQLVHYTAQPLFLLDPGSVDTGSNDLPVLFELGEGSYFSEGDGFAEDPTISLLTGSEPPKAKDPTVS

The nature of test [8]: ATG_MRE_CIS: Attagene CIS-FACTORIAL HepG2 Assay for human Metal Responsive Element (MRE) (AID 2282954). The settings on record: HepG2 MRE cis-reporter transcription, Attagene multiplex; actives raise or lower the signal. The method, boiled down:
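RT-PCR/capillary electrophoresis readout of reporter mRNA, 24 h post-dosing, in HepG2 cells transfected with multiplexed cis-regulated reporter constructs. Gain or loss of signal fitted bidirectionally against DMSO baseline.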

Test [9] is described as follows: ATG_PBREM_CIS: Attagene CIS-FACTORIAL HepG2 Assay for human Phenobarbital-responsive Enhancer Module (PBREM) (AID 2282955). Conditions: HepG2 PBREM cis-reporter, Attagene multiplexed transcription; actives raise or lower the signal. The method, boiled down:
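Transfected liver-derived HepG2 cells exposed 24 h; PBREM reporter transcript quantified via RT-PCR and capillary electrophoresis, with activity in either direction referenced to DMSO.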

A short description of test [10]: ATG_PXRE_CIS: Attagene CIS-FACTORIAL HepG2 Assay for human Pregnane X Receptor Element (PXRE) (AID 2282957). The settings on record: HepG2 Attagene CIS-FACTORIAL PXRE reporter, mRNA; actives raise or lower the signal. The method, boiled down: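 Endogenous transcription factor activity in HepG2 was gauged through induction of reporter mRNA driven by a cis-regulating promoter element, sampled 24 h post-treatment. Activity was fitted in both directions against DMSO negative control.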

Test [11] in a line: ATG_PPRE_CIS: Attagene CIS-FACTORIAL HepG2 Assay for human Peroxisome Proliferator-activated Response Element (PPRE) (AID 2282958). Conditions: HepG2 PPRE cis-element reporter, Attagene transcription factor profiling; actives raise or lower the signal. The method, boiled down:
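Measured endpoint: PPRE-controlled reporter mRNA, detected by RT-PCR and capillary electrophoresis fluorescence, from transiently transfected HepG2 cells 24 h after dosing. Curves fitted in both directions using DMSO baseline.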

Test [12] is described as follows: ATG_RORE_CIS: Attagene CIS-FACTORIAL HepG2 Assay for human RAR-related Orphan Receptor Element (RORE) (AID 2282959). The settings on record: HepG2 Attagene cis-factorial RORE reporter, mRNA; actives raise or lower the signal. The procedure, abridged: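 Transiently transfected HepG2 reporter cells were treated 24 h. Reporter transcripts were detected by RT-PCR and capillary electrophoresis, with bidirectional fitting against DMSO.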

Test [13] can be described thus: ATG_Sox_CIS: Attagene CIS-FACTORIAL HepG2 Assay for human SRY-box transcription factor (SOX) (AID 2282960). Conditions: HepG2 Attagene cis-factorial SOX reporter, mRNA; actives raise or lower the signal. The method, boiled down:
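Gain- or loss-of-signal endpoint, fitted bidirectionally with DMSO as negative control. Based on reporter mRNA from transfected HepG2 cells harvested 24 h post-treatment and quantified via RT-PCR and capillary electrophoresis.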

Test [14] addresses Transcription factor Sp1 (Homo sapiens) (UniProt P08047). Nature of the test: ATG_Sp1_CIS: Attagene CIS-FACTORIAL HepG2 Assay for human Specificity Protein 1 (Sp1) (AID 2282961). The settings on record: HepG2 Sp1 cis-reporter transcription, actives raise or lower the signal. The method, boiled down:
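Endpoint reflects endogenous Sp1 transcriptional activity, not an exogenous fusion protein: HepG2 cells with transfected cis-regulated reporters, 24 h dosing, RT-PCR/capillary electrophoresis mRNA read-out, DMSO-normalised bidirectional fit.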

A short description of test [15]: ATG_SREBP_CIS: Attagene CIS-FACTORIAL HepG2 Assay for human Sterol Regulatory Element Binding (SREBP) (AID 2282962). Conditions: HepG2 Attagene cis-factorial SREBP reporter, mRNA; actives raise or lower the signal. The method, boiled down:
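In this cis-format assay, HepG2 liver cells express reporters controlled by promoter elements responsive to native transcription factors. Exposure lasts 24 h; reporter mRNA fluorescence from capillary electrophoresis gives the signal, fitted bidirectionally against DMSO.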

Test [16] concerns the target Signal transducer and activator of transcription 3 (Homo sapiens) (UniProt P40763). Nature of the test: ATG_STAT3_CIS: Attagene CIS-FACTORIAL HepG2 Assay for human Signal Transducer and Activator of Transcription 3 (STAT3) (AID 2282963). The settings on record: HepG2, Attagene cis-factorial STAT3 reporter transcription; actives raise or lower the signal. The method, boiled down:
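Readout: fluorescent reporter mRNA fragments resolved by capillary electrophoresis. Setup: HepG2 transfected with MRTUs reporting endogenous transcription-factor activity, dosed 24 h. Gain or loss of signal fitted bidirectionally against DMSO control.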

Test [17] is described as follows: ATG_TA_CIS: Attagene CIS-FACTORIAL HepG2 Assay for human TA Basal Promoter (AID 2282964). The settings on record: HepG2 Attagene CIS-factorial TA basal promoter reporter; actives raise or lower the signal. The method, boiled down: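 Read-out: fluorescent reporter-transcript fragments resolved by capillary electrophoresis after RT-PCR and HpaI digestion. Source: HepG2 cells carrying transiently transfected multi-reporter cis constructs, treated 24 h. Endpoint fitted bidirectionally relative to DMSO.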

The nature of test [18]: ATG_TCF_b_cat_CIS: Attagene CIS-FACTORIAL HepG2 Assay for human T-Cell-Factor with beta-catenin (TCF/b-cat) (AID 2282965). The settings on record: HepG2 TCF/beta-catenin cis-reporter transcription, actives raise or lower the signal. The method, boiled down: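 HepG2, transient MRTU transfection, cis-element-driven reporters (endogenous TFs). 24 h compound exposure. Readout: reporter mRNA by RT-PCR + 6-FAM primer extension, HpaI digest, capillary electrophoresis. Gain/loss fit vs DMSO baseline.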

Test [19] in a line: ATG_GRE_CIS: Attagene CIS-FACTORIAL HepG2 Assay for human Glucocorticoid Response Elements (GRE) (AID 2282947). The settings on record: HepG2 GRE cis-reporter, Attagene multiplex mRNA; actives raise or lower the signal. The method, boiled down:
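Read-out: fluorescent reporter-transcript fragments separated by capillary electrophoresis after RT-PCR. Transiently transfected HepG2 cells carrying cis-element-driven reporter units were dosed for 24 h; gain or loss of signal fitted against DMSO control.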

Test [20] deals with Paired box protein Pax-6 (Homo sapiens) (UniProt P26367). The experiment in a line: ATG_Pax6_CIS: Attagene CIS-FACTORIAL HepG2 Assay for human Paired Box 6 (PAX6) (AID 2282956). Conditions: HepG2 CIS-FACTORIAL PAX6 reporter transcription, RNA readout; actives raise or lower the signal. The method, boiled down:
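DMSO-referenced bidirectional fits of reporter mRNA fluorescence; HepG2 with transient cis-promoter MRTUs, 24 h post-dose, RT-PCR plus capillary electrophoresis detection.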

Chain of Paired box protein Pax-6 (Homo sapiens) (P26367 whole entry, looked up): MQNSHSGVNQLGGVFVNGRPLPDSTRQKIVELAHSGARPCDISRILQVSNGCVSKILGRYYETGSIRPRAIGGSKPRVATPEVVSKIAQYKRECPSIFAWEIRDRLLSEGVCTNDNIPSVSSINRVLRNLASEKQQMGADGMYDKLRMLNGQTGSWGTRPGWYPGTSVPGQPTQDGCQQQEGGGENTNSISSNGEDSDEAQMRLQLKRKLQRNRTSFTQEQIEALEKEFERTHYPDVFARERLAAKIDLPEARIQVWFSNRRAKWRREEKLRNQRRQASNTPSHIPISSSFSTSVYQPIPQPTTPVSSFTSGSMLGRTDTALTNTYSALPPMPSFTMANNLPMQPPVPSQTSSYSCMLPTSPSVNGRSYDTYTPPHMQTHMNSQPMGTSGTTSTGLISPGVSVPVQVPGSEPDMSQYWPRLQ
Chain of Signal transducer and activator of transcription 3 (Homo sapiens) (P40763 whole entry, looked up, the tested form may be a part): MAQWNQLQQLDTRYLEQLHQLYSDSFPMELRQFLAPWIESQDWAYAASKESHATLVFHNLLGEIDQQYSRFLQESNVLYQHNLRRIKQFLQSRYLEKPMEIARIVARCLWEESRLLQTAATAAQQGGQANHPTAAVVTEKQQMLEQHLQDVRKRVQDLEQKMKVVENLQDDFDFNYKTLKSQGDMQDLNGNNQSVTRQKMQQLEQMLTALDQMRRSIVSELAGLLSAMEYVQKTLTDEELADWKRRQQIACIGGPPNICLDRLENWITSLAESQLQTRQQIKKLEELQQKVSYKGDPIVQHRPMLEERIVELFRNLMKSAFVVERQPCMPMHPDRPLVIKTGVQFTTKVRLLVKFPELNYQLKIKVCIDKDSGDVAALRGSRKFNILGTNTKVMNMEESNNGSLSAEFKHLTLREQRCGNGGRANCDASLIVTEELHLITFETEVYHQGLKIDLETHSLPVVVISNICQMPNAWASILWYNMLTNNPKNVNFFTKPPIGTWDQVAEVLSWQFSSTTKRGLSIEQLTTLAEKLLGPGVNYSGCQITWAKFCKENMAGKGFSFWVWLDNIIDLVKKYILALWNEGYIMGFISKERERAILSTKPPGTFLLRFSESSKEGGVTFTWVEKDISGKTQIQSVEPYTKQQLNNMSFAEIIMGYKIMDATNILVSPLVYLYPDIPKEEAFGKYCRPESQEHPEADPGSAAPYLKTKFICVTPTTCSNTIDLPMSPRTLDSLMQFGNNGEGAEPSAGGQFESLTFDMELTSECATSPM
Chain of Hepatocyte nuclear factor 6 (Homo sapiens) (Q9UBC0 whole entry, looked up): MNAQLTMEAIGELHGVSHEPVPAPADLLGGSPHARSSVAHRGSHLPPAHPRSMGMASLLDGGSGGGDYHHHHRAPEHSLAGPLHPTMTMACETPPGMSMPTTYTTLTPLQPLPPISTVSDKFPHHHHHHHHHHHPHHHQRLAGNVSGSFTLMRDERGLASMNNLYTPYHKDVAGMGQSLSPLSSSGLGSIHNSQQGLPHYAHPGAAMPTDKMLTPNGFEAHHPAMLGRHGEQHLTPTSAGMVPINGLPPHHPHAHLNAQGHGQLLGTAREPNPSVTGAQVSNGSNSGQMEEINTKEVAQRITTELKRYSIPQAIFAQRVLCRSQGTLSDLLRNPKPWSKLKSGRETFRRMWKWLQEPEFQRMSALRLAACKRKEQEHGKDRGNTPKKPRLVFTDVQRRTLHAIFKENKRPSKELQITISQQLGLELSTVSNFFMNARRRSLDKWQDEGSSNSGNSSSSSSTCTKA
Chain of Transcription factor Sp1 (Homo sapiens) (P08047 whole entry, looked up, the tested form may be a part): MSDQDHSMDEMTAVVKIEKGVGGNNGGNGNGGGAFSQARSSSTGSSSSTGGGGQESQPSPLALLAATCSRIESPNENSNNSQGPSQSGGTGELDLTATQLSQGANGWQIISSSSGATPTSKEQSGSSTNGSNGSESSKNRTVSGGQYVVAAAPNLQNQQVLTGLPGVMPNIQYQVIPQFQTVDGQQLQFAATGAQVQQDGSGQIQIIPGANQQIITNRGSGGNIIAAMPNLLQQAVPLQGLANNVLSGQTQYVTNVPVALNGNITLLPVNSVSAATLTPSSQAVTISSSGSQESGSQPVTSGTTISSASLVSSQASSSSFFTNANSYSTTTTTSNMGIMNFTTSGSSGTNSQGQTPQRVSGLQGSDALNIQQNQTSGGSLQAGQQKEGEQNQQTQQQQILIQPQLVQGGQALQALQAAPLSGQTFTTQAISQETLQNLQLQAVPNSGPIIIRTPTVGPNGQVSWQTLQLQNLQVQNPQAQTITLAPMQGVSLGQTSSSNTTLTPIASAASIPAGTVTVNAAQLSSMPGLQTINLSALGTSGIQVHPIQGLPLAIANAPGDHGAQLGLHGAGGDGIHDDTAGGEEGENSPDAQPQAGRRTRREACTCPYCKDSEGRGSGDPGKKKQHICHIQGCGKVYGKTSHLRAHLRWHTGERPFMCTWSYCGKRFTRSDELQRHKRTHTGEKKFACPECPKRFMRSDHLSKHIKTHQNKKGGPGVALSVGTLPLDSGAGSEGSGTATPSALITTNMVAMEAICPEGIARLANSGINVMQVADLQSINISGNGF

Consider `CCOC(=O)COC(=O)c1cc(Oc2ccc(C(F)(F)F)cc2Cl)ccc1[N+](=O)[O-]`, for which the compound was classed as inactive in test [1], in test [2], in [3], in test [4], in test [5] and in [6]. The result in test [7], in test [8], in [9], in test [13], in [14] and in test [15] was inactive. Further, the result in test [16], in test [17] and in test [18] was inactive. For the same compound, the AC50 was 9.9 µM (active) in test [10], 12.4 µM (active) in [11] and 34.3 µM (active) in [12].

For the compound `CCc1cc(Cc2cc(CC)cc(C(C)(C)C)c2O)c(O)c(C(C)(C)C)c1`, the outcome in test [1], in test [19], in test [4], in test [6], in test [13] and in [15] was inactive. Further, the outcome in [16] and in [18] was inactive. Moreover, the AC50 in test [2] was 17.4 µM (active); in test [5], 16.7 µM (active); in test [7] it was 18.5 µM (active); in test [8], 18.1 µM (active); in test [20], 16.6 µM (active); in test [10], 0.0355 µM (active). Also, the AC50 in test [11] was 11.1 µM (active); in test [12] it was 18.1 µM (active); in test [14], 11.1 µM (active); in test [17], 11.1 µM (active).

Regarding `CCCCCCCCCC(=O)OC`, the result in [1], in test [2], in test [3], in [4], in test [5] and in [6] was inactive. The result in [7], in test [8], in [9], in test [20], in [10] and in [11] was inactive. Besides, the result in [12], in test [13], in test [14], in [15], in test [16] and in test [17] was inactive. The compound was called inactive in [18].

As to `O=C(Nc1ccc([N+](=O)[O-])cc1)Nc1ccc([N+](=O)[O-])cc1` (tested in a mixture with another compound), the result in test [1], in test [19], in [2], in [4], in [5] and in test [6] was inactive. The compound was called inactive in test [7], in [8], in test [20], in [10], in test [11] and in test [12]. Also, the compound was classed as inactive in [14], in test [16], in [17] and in test [18].
